Data: the supplement of paper PMC8728848
Only a selection was taken, and the strongest signals are over-represented in it overall.

Columns and labels:
Experiment in all cases: glycan array binding signal (z-score within array); higher = stronger binding
Conditions in all cases: glycan notation: IUPAC condensed, linker removed; mutation: D57L
[1] = target: Fuc(a1-2)Gal(b1-3)GlcNAc(b1-2)Man(a1-3)[Fuc(a1-2)Gal(b1-3)GlcNAc(b1-2)Man(a1-6)]Man(b1-4)GlcNAc(b1-4)GlcNAc
How it was run: (§1)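 Negative Z-scores can be read as non-binding. The Z-score is calculated within each array and then averaged across arrays of one protein sequence at different concentrations or buffers and across linkers. Arrays, 3228 in all, were curated from the Consortium for Functional Glycomics database and kept only where the protein sequence was available.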

[2] = target: Fuc(a1-2)Gal(b1-3)GlcNAc(b1-3)Gal(b1-4)Glc
How it was run: as §1

[3] = target: Fuc(a1-2)Gal(b1-3)GlcNAc(b1-3)[Gal(b1-4)GlcNAc(b1-6)]Gal(b1-4)Glc
How it was run: as §1

[4] = target: Fuc(a1-2)Gal(b1-3)GlcNAc(b1-3)[Neu5Ac(a2-6)Gal(b1-4)GlcNAc(b1-6)]Gal(b1-4)Glc
How it was run: as §1

[5] = target: Fuc(a1-2)Gal(b1-4)Fuc(a1-3)]GlcNAc(b1-2)Man(a1-3)[Fuc(a1-2)Gal(b1-4)[Fuc(a1-3)]GlcNAc(b1-2)Man(a1-6)]Man(b1-4)GlcNAc(b1-4)GlcNAc
How it was run: as §1

[6] = target: Fuc(a1-2)Gal3S(b1-4)GlcNAc
How it was run: as §1

[7] = target: Fuc(a1-2)Gal6S(b1-3)GlcNAc6S
How it was run: as §1

[8] = target: Fuc(a1-2)[Gal(a1-3)]Gal(b1-3)GalNAc(b1-3)Gal(a1-4)Gal(b1-4)Glc
How it was run: as §1

[9] = target: Fuc(a1-2)[Gal(a1-3)]Gal(b1-4)GlcNAc(b1-2)Man(a1-3)[Fuc(a1-2)[Gal(a1-3)]Gal(b1-4)GlcNAc(b1-2)Man(a1-6)]Man(b1-4)GlcNAc(b1-4)[Fuc(a1-6)]GlcNAc
How it was run: as §1

[10] = target: Fuc(a1-2)[Gal(a1-3)]Gal(b1-4)GlcNAc(b1-6)GalNAc
How it was run: as §1

[11] = target: Fuc(a1-3)[Gal3S(b1-4)]GlcNAc6S
How it was run: as §1

Gal(a1-3)GalNAc = target: Gal(a1-3)GalNAc
How it was run: as §1

[12] = target: Gal(b1-3)GalNAc(b1-4)Gal(b1-4)Glc
How it was run: as §1

[13] = target: Gal(b1-3)GlcNAc(b1-3)Gal(b1-4)GlcNAc
How it was run: as §1

[14] = target: Gal(b1-3)[Fuc(a1-4)]GlcNAc(b1-2)Man(a1-3)[Gal(b1-3)[Fuc(a1-4)]GlcNAc(b1-2)Man(a1-6)]Man(b1-4)GlcNAc(b1-4)[Fuc(a1-6)]GlcNAc
How it was run: as §1

[15] = target: Gal(b1-4)GlcNAc(a1-6)Gal(b1-4)GlcNAc
How it was run: as §1

[16] = target: Gal(b1-4)GlcNAc(b1-2)Man(a1-3)[Man(a1-6)]Man(b1-4)GlcNAc(b1-4)GlcNAc
How it was run: as §1

[17] = target: Gal(b1-4)GlcNAc(b1-2)Man(a1-6)Man(b1-4)GlcNAc(b1-4)GlcNAc
How it was run: as §1

[18] = target: Gal(b1-4)GlcNAc(b1-3)Gal(b1-4)GlcNAc(b1-2)[Gal(b1-4)GlcNAc(b1-3)Gal(b1-4)GlcNAc(b1-6)]Man(a1-6)[Gal(b1-4)GlcNAc(b1-3)Gal(b1-4)GlcNAc(b1-2)Man(a1-3)]Man(b1-4)GlcNAc(b1-4)GlcNAc
How it was run: as §1

[19] = target: Gal(b1-4)GlcNAc(b1-3)Gal(b1-4)GlcNAc(b1-3)Gal(b1-4)GlcNAc(b1-2)Man(a1-3)[Gal(b1-4)GlcNAc(b1-3)Gal(b1-4)GlcNAc(b1-3)Gal(b1-4)GlcNAc(b1-2)Man(a1-6)]Man(b1-4)GlcNAc(b1-4)[Fuc(a1-6)]GlcNAc
How it was run: as §1

[20] = target: Gal(b1-4)GlcNAc(b1-3)Gal(b1-4)GlcNAc(b1-3)Gal(b1-4)GlcNAc(b1-3)Gal(b1-4)GlcNAc(b1-3)Gal(b1-4)GlcNAc(b1-2)Man(a1-3)[Gal(b1-4)GlcNAc(b1-3)Gal(b1-4)GlcNAc(b1-3)Gal(b1-4)GlcNAc(b1-3)Gal(b1-4)GlcNAc(b1-3)Gal(b1-4)GlcNAc(b1-2)Man(a1-6)]Man(b1-4)GlcNAc(b1-4)[Fuc(a1-6)]GlcNAc
How it was run: as §1

[21] = target: Gal(b1-4)GlcNAc(b1-3)[GlcNAc(b1-6)]Gal(b1-4)GlcNAc
How it was run: as §1

Gal3S(b1-3)GalNAc = target: Gal3S(b1-3)GalNAc
How it was run: as §1

Gal3S6S(b1-4)GlcNAc6S = target: Gal3S6S(b1-4)GlcNAc6S
How it was run: as §1

Gal6S(b1-4)Glc = target: Gal6S(b1-4)Glc
How it was run: as §1

Gal6S(b1-4)GlcNAc = target: Gal6S(b1-4)GlcNAc
How it was run: as §1

Glc(a1-6)Glc(a1-6)Glc = target: Glc(a1-6)Glc(a1-6)Glc
How it was run: as §1

[22] = target: Glc(a1-6)Glc(a1-6)Glc(a1-6)Glc
How it was run: as §1

[23] = target: GlcNAc(b1-2)[GlcNAc(b1-4)]Man(a1-3)[GlcNAc(b1-2)Man(a1-6)]Man(b1-4)GlcNAc(b1-4)GlcNAc
How it was run: as §1

B1: PNGase F (Flavobacterium meningosepticum) (protein)
chain: GIPAPADNTVNIKTFDKVKNAFGDGLSQSAEGTFTFPADVTAVKTIKMFIKNECPNKTCLEWDRYANVYVKNKTTGEWYEIGRFITPYWVGTEKLPRGLEIDVTDFKSLLSGNTELKIYTETWLAKGREYSVDFDIVYGTPDYKYSAVVPVVQYNKSSIDGVPYGKAHTLALKKNIQLPTNTEKAYLRTTISGWGHAKPYDAGSRGCAEWCFRTHTIAINNSNTFQHQLGALGCSANPINNQSPGNWTPDRAGWCPGMAVPTRIDVLNNSLIGSTFSYEYKFQNWTNNGTNGDAFYAISSFVIAKSNTPISAPVVTNLDPHHHHHH
glycan array binding signal (z-score) [1]: 3.35
glycan array binding signal (z-score) [2]: -0.517
glycan array binding signal (z-score) [3]: 0.038
glycan array binding signal (z-score) [4]: -0.604
glycan array binding signal (z-score) [5]: 7.24
glycan array binding signal (z-score) [6]: -0.942
glycan array binding signal (z-score) [7]: 4.52
glycan array binding signal (z-score) [8]: -0.247
glycan array binding signal (z-score) [9]: 1.68
glycan array binding signal (z-score) [10]: 1.12
glycan array binding signal (z-score) [11]: -0.29
glycan array binding signal (z-score) (Gal(a1-3)GalNAc): -0.507
glycan array binding signal (z-score) [12]: -0.31
glycan array binding signal (z-score) [13]: -0.079
glycan array binding signal (z-score) [14]: 4.53
glycan array binding signal (z-score) [15]: -1.25
glycan array binding signal (z-score) [16]: 2.77
glycan array binding signal (z-score) [17]: 0.974
glycan array binding signal (z-score) [18]: 3.43
glycan array binding signal (z-score) [19]: 0.367
glycan array binding signal (z-score) [20]: 0.345
glycan array binding signal (z-score) [21]: 3.02
glycan array binding signal (z-score) (Gal3S(b1-3)GalNAc): -0.275
glycan array binding signal (z-score) (Gal3S6S(b1-4)GlcNAc6S): 3.81
glycan array binding signal (z-score) (Gal6S(b1-4)Glc): 0.11
glycan array binding signal (z-score) (Gal6S(b1-4)GlcNAc): -0.941
glycan array binding signal (z-score) (Glc(a1-6)Glc(a1-6)Glc): 0.269
glycan array binding signal (z-score) [22]: 1.14
glycan array binding signal (z-score) [23]: -0.836
